Screen size: about 4,100 compounds; about 1,600 (39%) were called active. Not shown: some 25% with an inconclusive outcome. Calls follow the shape of the dose curve; as a rule, active = well fitted inhibition curve with a large enough effect; inconclusive = small, poorly fitted or top-dose-only effect; inactive = no such curve, though single readings can be large or run the other way. Some of the results follow.
Assay: qHTS Validation assay for Inhibitors of Plasmodium falciparum Dd2 growth in vitro; also: nearly all actives have a fitted effect of over 70% in size
Conditions: P. falciparum Dd2 in RBCs, SYBR Green growth, 72 h; series mostly up to 28.7 µM
Source text: Malaria, a parasitic disease spread to humans through the bite of a Plasmodium infected Anopheles mosquito, continues to be a global health burden affecting millions of people, with an estimated 228 million cases and 405,000 deaths in 2018. Concerns about safety and limitations of current antimalarial treatments strongly emphasize the need to develop new therapeutic options. The scarce number of chemotypes and validated drug targets with efficacy against the liver stage, have hindered development of new antimalarials. To address this, a chemoprophylactic drug discovery effort was conducted through a combined phenotypic high-throughput asexual blood stage and liver stage screen, providing a robust foundation to identify liver-stage active lead chemotypes. Compounds were initially screened against Plasmodium falciparum Dd2 strain parasites using a in vitro SYBRGreen-1 based 72 hr proliferation assay to identify novel chemotypes to advance to liver stage assays. NIH/NCATS Early Translation Branch Assay Submitter (PI): Anton Simeonov Ph.D.
[…] Assay Protocol: PROTOCOL TABLE (as described by Inglese et al., 2007) SEQUENCE No. (e.g., 1, 2, 3, etc.); PARAMETER (e.g., Cells, Incubation, Reagent, etc.); VALUE; DESCRIPTION SEQUENCE, Parameter, Description 1; Reagent; 3 uL complete malaria growth medium, 1536 TC treated Black clear bottom plate 2; Controls; 23 nL positive control artesunate (300 nM final) to column 1; Neutral control DMSO to columns 2-4 3; Compound; 23 nL of compounds in dose response concentration (29 uM to 0.5 nM final) 4; Reagent; 5 uL malaria infected red blood cells (2.5% hematocrit final, 0.3% parasitemia 5; Time; 72 hours at 37C (5% O2, 5% CO2, 90% N2; 95% Rh) 6; Reagent; 2 uL lysis buffer/SYBRGreen-1, 25 sec shake immediately following dispense 7; Time; ~16 hours at 37C (5% O2, 5% CO2, 90% N2; 95% Rh) 8; Detector; EnVision (PerkinElmer) bottom read at 485/14nm excitation and 535/25 nm emission NOTES (numbers refer to sequence above): 1; Complete Malaria Growth Media: 1X RPMI-1640 w/L-glutamine, 5.5g/L Albumax II, 367 uM Hypoxanthine, 25 mM HEPES, 0.25% Sodium Bicarbonate, 35 uM Gentamicin sulfate 2; Controls were added using the Kalypsis Pintool (Wako USA) equipped with 1536 pinhead 3; Compounds were added in a 7-point, titration with a high final concentration of 29 uM by Pintool from seven inter-plate titrations of library plates and two DMSO control plates at the beginning and end (see Yasgar et al., 2008). 4; Red blood cells infected with Plasmodium falciparum Dd2 parasites were used. 6; Lysis buffer: 20 mM Tris-HCl, 10 mM EDTA, 0.16% Saponin, 1.6% Triton-X, 10X SYBR Green. REFERENCE: Inglese J, Shamu CE, Guy RK. 2007. Reporting data from high-throughput screening of small-molecule libraries. Nat Chem Biol. doi:10.1038/nchembio0807-438 Yasgar A, Shinn P, Jadhav A, Auld D, Michael S, Zheng W, Austin CP, Inglese J, Simeonov A. 2008. Compound Management for Quantitative High-Throughput Screening. J Lab Autom 13:79-89. doi:10.1016/j.jala.2007.12.004
Potency is read from the fitted curve at half-maximal effect.

Potency, active:
COc1ccc(C(=O)N2CCC3(CC2)OC(=O)N(Cc2ccc(O)cc2)C3(C)c2ccccc2)cn1 (stereo unspecified) 6.68 µM
CCOC(=O)c1c(CSC(=N)N)n(-c2ccc(C)cc2)c2cc(Br)c(OC(C)=O)cc12 5.96 µM
CCCNC(=O)c1ccc(N2CCC3(CC2)CC(c2cccc(Br)c2)=NO3)c(NC(=O)c2ccco2)c1 2.99 µM
O=C(NC1=C(Nc2ccc(F)cc2)C(=O)c2ccccc2C1=O)c1ccc(Cl)cc1 0.842 µM
CCN(CC(O)c1cccc(O)c1)C(=O)C12CC3CC(CC(C3)C1)C2 (stereo unspecified) 4.73 µM
CC(C)c1nc2c(c(-c3ccc(O)cc3)n1)CCN(Cc1ccccc1C(F)(F)F)CC2 4.73 µM
Cc1cc(C)c(S(=O)(=O)n2ccc(-c3ccc(OCCN(C)c4ccccn4)cc3)n2)c(C)c1 7.5 µM
CCOc1ccc(NC(=O)c2ccc(-c3nnc4ccc(NC(=O)C5CC5)cn34)cc2)cc1 2.99 µM
Oc1ccc(CN2CCCCC2)nc1-c1ccccc1 0.531 µM
Cc1nnc(NC(=O)C2c3ccccc3C(=O)N(CC(C)C)C23CCCCC3)s1 (stereo unspecified) 15 µM
O=C(Cn1c(=O)n(Cc2ccc(C(=O)NCc3ccc4c(c3)OCO4)cc2)c(=O)c2ccccc21)Nc1cccc(Cl)c1 5.96 µM
Oc1ccccc1-c1cc(C2=CCOCC2)c2cncn2c1 9.68 µM
CCOC(=O)C1CCN(C(=O)c2cc3c(n2C)CCN(Cc2ccccc2)C3)CC1 10.6 µM
CCN1C(=O)C2(CCN(S(=O)(=O)c3ccc(Cl)cc3C)CC2)c2ccccc21 5.31 µM
Oc1ccc(CNc2ccc(C(F)(F)F)cc2Cl)c2cccnc12 10.6 µM
CC1CCCN(Cc2c(O)ccc3c4c(c(=O)oc23)CCCC4)C1 (stereo unspecified) 6.68 µM
Cc1c(O)c(CN2CCCC2)cc2c1oc(=O)c1ccccc12 2.66 µM
O=c1[nH]c(N2CCOCC2)nc2c1CCN(Cc1ccccc1C(F)(F)F)CC2 4.73 µM
CCn1nnc(NC(=O)c2ccc(C(C)(C)C)cc2)n1 9.44 µM
O=C(c1cccs1)N1CCC(O)(c2ccccc2)[C@H](N2CCCC2)C1 (stereo partly specified) 9.44 µM
COc1ccc(C2Nc3ccccc3C(=O)N2Cc2ccccc2)cc1COc1ccc(Cl)cc1Cl (stereo unspecified) 8.41 µM
COc1ccccc1N1CCN(C(=O)c2ccc3c(=O)n(Cc4ccc5c(c4)OCO5)c(=O)[nH]c3c2)CC1 2.99 µM
CCOC(=O)C(C)/C(C)=N/NC(N)=S (stereo unspecified) 2.66 µM
CN(CC(=O)Nc1cccc(F)c1)C(=O)c1ccc(-c2cccc(C(F)(F)F)c2)o1 0.668 µM
Cc1ccccc1OCC(O)CN(Cc1ccccc1O)C1CCCCC1 (stereo unspecified) 0.119 µM
COc1cc2nc(NCc3ccccc3Cl)n3nc(-c4cccnc4)nc3c2cc1OC 2.11 µM
CCO[C@H]1OC(C(=O)N2CCN(Cc3ccc4c(c3)OCO4)CC2)=C[C@@H](c2cn(C(C)=O)c3ccccc23)[C@@H]1CCCO 8.41 µM
c1ccc(Nc2cc3c(cn2)CN(Cc2ccsc2)CCN3)cc1 13.7 µM
CCCCn1cc(S(=O)(=O)c2ccc(Cl)cc2)c(=O)c2cc(F)c(N3CCCCC3)cc21 15 µM
COc1ccc2nc(C[C@@H]3C[C@@H](C(C)C)[C@H](CNCc4ccccn4)C=C3C)[nH]c2c1 0.769 µM
OC(CNCC(c1ccco1)N1CCCCC1)c1ccccc1 (stereo unspecified) 5.96 µM
O=C(Nc1ccccc1)c1cc2c(-c3ccccc3)nn(-c3ccccc3)c2s1 3.35 µM
CCCc1nn2c(=O)cc(COC(=O)c3cccc(NC(=O)COc4ccccc4C)c3)nc2s1 13.3 µM
COc1cc(NC(=O)c2cc3c(Cl)nc4ccccc4c3s2)cc(OC)c1OC 4.73 µM
Nc1nonc1-n1nnc(C(=O)N/N=C/c2ccc(F)cc2)c1-c1ccc2c(c1)OCO2 0.335 µM
COc1ccc(-n2nc(C)c([C@@H]3C=C[C@@H](NCc4cccc(Cl)c4)C3)c2C)cc1 1.37 µM
Cc1ccc(Cl)cc1N1CCN(C(=O)c2ccc3c(c2)N(Cc2ccccc2F)C(=O)c2ccccc2S3(=O)=O)CC1 5.31 µM
C=C(C)COc1ccc(-c2ncnc(C(F)(F)F)c2-c2ccc(OC)cc2)c(O)c1 2.99 µM
COc1cc2ccccc2cc1C(=O)N1CC(C)CC(C)C1 (stereo unspecified) 2.37 µM
COc1ccc(NC(=O)c2c(C)oc3ccc(O)c(CN4CCCC(C)C4)c23)cc1Cl (stereo unspecified) 0.944 µM
CCN(CC)CCn1c(=N)n(CC(=O)c2ccc(Br)s2)c2ccccc21 5.31 µM
O=C(c1ccc([N+](=O)[O-])o1)N1CCN(c2nc3c(Cl)cccc3s2)CC1 4.22 µM
Cc1ccc(C)c(CN2C(=O)c3ccccc3S(=O)(=O)c3ccc(C(=O)NCCc4ccc(Cl)cc4)cc32)c1 7.5 µM
CN(C)Cc1c(O)ccc2oc(Cc3ccccc3)cc12 0.422 µM
COc1cccc(CN2C(=O)OC3(CCN(Cc4c[nH]c5ccccc45)CC3)C2(C)c2cccnc2)c1 (stereo unspecified) 8.41 µM
CCCCc1cc(=O)oc2cc(C)cc(OCC(=O)Nc3cccnc3)c12 0.596 µM
CCCCn1cc(C(=O)c2cc(Br)ccc2O)cc(C#N)c1=O 13.3 µM
CC(C)CN1C(=O)c2ccccc2C(C(=O)Nc2nccs2)C12CCCC2 (stereo unspecified) 8.41 µM
CCOCc1cnc(C)nc1NCC(=O)c1c(C)[nH]c2cc(C)ccc12 4.22 µM
COc1ccc(CCNC(=O)CC(c2ccccc2OC)c2c[nH]c3ccccc23)cc1OC (stereo unspecified) 13.3 µM

Potency, inactive:
O=C1CCN(S(=O)(=O)c2ccccc2)CCCC(C(=O)NCCc2cccnc2)CCN1 (stereo unspecified)
COc1ccc(CCNC(=O)CCc2cn(Cc3ccc(F)cc3)c3ccccc23)cc1OC
COc1ccccc1NC(=O)C(=O)NCCc1csc(-c2cccc(F)c2)n1
N/C(=N\OC(=O)c1cccc(F)c1)c1ccccn1
Cn1cccc1C(=O)N1CC[C@H](NC(=O)Nc2ccc(F)cc2F)[C@H]1C(=O)N[C@H](Cc1ccccc1)C(N)=O
CC(C)c1ccc(NC(=O)CSc2nc(=O)n(Cc3ccccn3)c3c2CCC3)cc1
COc1cccc(C(=O)N2CCC3(CC2)CCN(CCc2ccccc2)c2ccccc2O3)c1
CCCc1nc2nc(C)c(NS(=O)(=O)c3ccc(F)cc3)c(=O)n2[nH]1
COCCn1cnc2ccc(-c3ccccc3)nc2c1=O
Cc1ccccc1CN1CCc2nc(C(=O)NCCOc3ccccc3)oc2CC1
COc1ccc(C2Cn3cnc(C(=O)N4CCC(C(=O)Nc5ccc(F)c(C)c5)CC4)c3CO2)cc1 (stereo unspecified)
COc1cccc(C2Cn3nnc(-c4nc(-c5ccccc5Br)no4)c3CO2)c1 (stereo unspecified)
COc1ccc(-n2nc3ccc(N)cc3n2)cc1Cl
CCCNc1c(NC(=O)COc2ccc(Cl)cc2)c(=O)oc2ccccc12
CC1=C[C@@H](CNC(C)C)[C@H](C(C)C)C[C@H]1Cc1nnc(C(C)(C)C)o1
CCOc1ccc(OCC)c(NC(=O)c2nnn(CC(=O)Nc3cc(Cl)ccc3OC)c2N)c1
CCc1noc(-c2cn(C3CCN(C(=O)c4ccc(N(C)C)cc4)CC3)nn2)n1
COc1ccccc1C(=O)NCc1nnc2c(-c3nc(C4CC4)no3)cccn12
O=C(Nc1cccc(C(F)(F)F)c1)c1nc2c(o1)CCN(Cc1cccc(F)c1)CC2
CC1CC(C)CN(C(=O)CCNC(=O)c2ccccc2Cl)C1 (stereo unspecified)
COC[C@@H]1CN(Cc2cn[nH]c2-c2ccccc2)C[C@H]1c1nc(C)no1
CN(C)S(=O)(=O)c1ccc(N2CCCC2)c(C(=O)NC(c2ccccc2)c2ccccc2)c1
COC(=O)c1cc(NC(=O)CC2C(=O)OCCN2Cc2ccccc2)cc(C(=O)OC)c1 (stereo unspecified)
CCN(C(=O)Cn1nc2c3cc(F)ccc3n(Cc3cccc(C)c3)cc-2c1=O)c1cccc(C)c1
COc1ccc(NC(=O)CSc2nc(-c3ccc(OC)cc3)[nH]c2-c2ccc(F)cc2)cc1
CCC(C)NC(=O)N1CC(Oc2ccc(-c3noc(C4CCOCC4)n3)cc2)C1 (stereo unspecified)
Cc1ccc(S(=O)(=O)Nc2cc(=O)[nH]c(SCC(=O)Nc3cccc(C)c3)n2)cc1
CN1C(=O)C2(CCN(C(=O)c3ccn(C(C)(C)C)c3)CC2)c2ccccc21
COc1cc(-c2ccnc3nc(Cc4ccc(F)cc4)nn23)cc(OC)c1OC
CC(C)c1cccc(NC(=O)c2ccc(CN3C(=O)NC4(CCOCC4)C3=O)cc2)c1
CN1C(=O)c2cncnc2OCC1CNC(=O)Cc1cccs1 (stereo unspecified)
Cn1cnc(S(=O)(=O)N2CCCOCCNC(=O)[C@@H]3CCC[C@@H]32)c1
CCn1cc(CN2CCCC(c3nc(C(C)C)no3)CCNC(=O)CC2)cn1 (stereo unspecified)
COc1ccccc1CC(=O)N1CCC(n2cc(-c3nc(C)no3)nn2)CC1
O=C(O)CC1(CC(=O)N2CCN3C(=O)N(Cc4ccccc4)C(=O)[C@H]3C2)CCCC1
CN(C(=O)Cn1c(=O)n(Cc2ccc(C(=O)NCc3ccc4c(c3)OCO4)cc2)c(=O)c2ccccc21)c1ccccc1
Cc1ccc(-n2cc(-c3ccccc3)nc2S(=O)(=O)CC(=O)Nc2ccc(F)cc2)cc1
COCCNC(=O)[C@@H]1C[C@@H](O)CN1C1CCN(C(=O)Cc2ccccc2)CC1
CCOc1ccccc1CN1C[C@@H]2C(=O)N(CCN3CCc4ccccc4C3)C(=O)[C@@H]2C1
CNC(=O)[C@@H]1CN(Cc2cc(C(F)(F)F)ccc2Cl)C[C@H]1CO
O=C(N[C@H]1C[C@H]2C(=O)NC[C@@H](CCC(=O)N3CCN(c4ccccc4)CC3)N2C1)C1CC1
Cc1ccc(NC(=O)CSc2n[nH]c(-c3ccccn3)n2)cc1
C[C@H](C(=O)N1CCCC1)C1CC[C@@]2(C)Cc3sc(NC(=O)C4CC4)nc3[C@@H](C)[C@@H]2[C@H]1O (stereo partly specified)
COc1cccc(C(=O)N2CCc3nc(C4CC4)nc(-c4ccc(Cl)cc4)c3C2)c1
O=C(NCCc1c[nH]c2ccccc12)c1cncc(Br)c1
CN(C)[C@H]1CCCCN(C(=O)CCc2ccc(-c3ccc(Cl)cc3)[nH]2)C1

Source: PubChem BioAssay AID1347416 (National Center for Advancing Translational Sciences (NCATS), 2020)
